# Laboratory results from PubChem BioAssay (EPA / NIEHS).
# Inconclusive results are not listed. Active and inactive are the calls of the source. How the source made its calls: active means hit-call score of the fitted dose curve at least 0.9, where 1 is the maximum; inconclusive means response in the unintended direction; inactive means score below 0.9.
# Key:
# [1] = target: Estrogen receptor (Homo sapiens) (UniProt P03372); assay: OT_ER_ERaERa_1440: Odyssey Thera (OT) 24-hour HEK293T Protein-Complementation Assay for Estrogen Receptor-alpha/-alpha Homodimer (AID 2283349);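 further: hits raise fluorescence above DMSO for agonists and antagonists alike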
# Chain of Estrogen receptor (Homo sapiens) (P03372 whole entry, looked up, the tested form may be a part): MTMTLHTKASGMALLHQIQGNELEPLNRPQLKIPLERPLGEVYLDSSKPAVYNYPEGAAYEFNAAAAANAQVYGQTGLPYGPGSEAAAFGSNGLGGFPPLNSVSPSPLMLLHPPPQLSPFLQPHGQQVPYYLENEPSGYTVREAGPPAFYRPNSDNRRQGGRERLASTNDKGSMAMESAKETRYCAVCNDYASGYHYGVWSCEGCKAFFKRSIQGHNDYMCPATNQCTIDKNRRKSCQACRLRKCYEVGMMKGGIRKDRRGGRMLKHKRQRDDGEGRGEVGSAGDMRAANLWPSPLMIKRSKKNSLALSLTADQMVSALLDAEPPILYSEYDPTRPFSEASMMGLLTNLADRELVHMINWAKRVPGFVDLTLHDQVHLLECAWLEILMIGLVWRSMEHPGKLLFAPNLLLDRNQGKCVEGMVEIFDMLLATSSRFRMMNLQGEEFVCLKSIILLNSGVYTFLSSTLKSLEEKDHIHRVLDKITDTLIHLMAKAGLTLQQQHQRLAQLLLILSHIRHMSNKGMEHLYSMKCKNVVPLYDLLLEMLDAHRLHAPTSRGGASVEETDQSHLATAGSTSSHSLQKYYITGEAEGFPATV
# Outline: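 HEK293T, stable ERα LBD (aa 310-547) homodimer PCA; 24 h compound exposure; mean fluorescence intensity (nuclear for agonists, nuclear plus cytoplasmic for antagonists) vs vehicle; positive fitting direction, DMSO baseline.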
# [2] = target: Estrogen receptor (Homo sapiens) (UniProt P03372); assay: OT_ER_ERaERa_0480: Odyssey Thera (OT) 8-hour HEK293T Protein-Complementation Assay for Estrogen Receptor-alpha/-alpha Homodimer (AID 2283351);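 further: rise in fluorescence from reassembled reporter fragments on ERα LBD homodimer in nucleus or whole cell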
# Outline: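 Read-out: fluorescence intensity rise relative to DMSO, nuclear for agonists, nuclear plus cytoplasmic for antagonists. Construct is the ERα LBD (aa 310-547) homodimer fragment-complementation pair, stably expressed in HEK293T; exposure 8 h.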
# [3] = target: Estrogen receptor (Homo sapiens) + Estrogen receptor beta (Homo sapiens) (UniProt P03372+Q92731); assay: OT_ER_ERaERb_0480: Odyssey Thera (OT) 8-hour HEK293T Protein-Complementation Assay for Estrogen Receptor-alpha/-beta Heterodimer (AID 2283352)
# Chain of Estrogen receptor (Homo sapiens) + Estrogen receptor beta (Homo sapiens) (P03372 whole entry, looked up, the tested form may be a part): as above
# Chain of Estrogen receptor (Homo sapiens) + Estrogen receptor beta (Homo sapiens) (Q92731 whole entry, looked up, the tested form may be a part): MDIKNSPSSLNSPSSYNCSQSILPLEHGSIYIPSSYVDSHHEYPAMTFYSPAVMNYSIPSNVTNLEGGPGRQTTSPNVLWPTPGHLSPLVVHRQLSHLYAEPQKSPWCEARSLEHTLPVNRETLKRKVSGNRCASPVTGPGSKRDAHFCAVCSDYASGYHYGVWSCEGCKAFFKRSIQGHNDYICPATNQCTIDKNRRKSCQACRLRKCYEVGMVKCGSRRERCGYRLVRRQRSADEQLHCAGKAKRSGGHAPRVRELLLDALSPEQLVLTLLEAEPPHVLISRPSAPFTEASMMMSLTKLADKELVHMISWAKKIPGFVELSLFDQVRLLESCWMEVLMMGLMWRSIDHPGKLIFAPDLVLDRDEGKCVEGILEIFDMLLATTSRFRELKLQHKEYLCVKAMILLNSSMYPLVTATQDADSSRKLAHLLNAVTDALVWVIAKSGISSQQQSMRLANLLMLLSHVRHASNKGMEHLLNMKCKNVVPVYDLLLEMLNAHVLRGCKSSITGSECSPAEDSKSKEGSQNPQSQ
# Outline: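 Increase in mean fluorescence intensity, measured by laser scanning plate cytometry, reported ER-alpha/ER-beta LBD complementation in HEK293T cells after 8 h chemical exposure. DMSO served as baseline; basal signal is low, punctate and cytoplasmic.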
structure (smiles),measurement,setting,value
OCc1ccco1,outcome,[1],inactive
same,outcome,[2],inactive
same,outcome,[3],inactive
ClC1(Cl)C2(Cl)C3(Cl)C4(Cl)C(Cl)(Cl)C5(Cl)C3(Cl)C1(Cl)C5(Cl)C24Cl (stereo unspecified),outcome,[1],inactive
same,outcome,[2],inactive
O=C(NCO)NCO,outcome,[1],inactive
same,outcome,[2],inactive
NC(=O)O,outcome,[1],inactive
same,outcome,[2],inactive
Clc1nc(Cl)nc(Cl)n1,outcome,[1],inactive
same,outcome,[2],inactive
O=C1C(Cl)=C(Cl)C(=O)c2ccccc21,AC50,[1],11.9 µM (active)
same,AC50,[2],11.9 µM (active)
CC(C)c1cccc(C(C)C)c1O,outcome,[1],inactive
same,outcome,[2],inactive
same,outcome,[3],inactive
Cc1ccc2ccccc2c1C,outcome,[1],inactive
same,outcome,[2],inactive
same,outcome,[3],inactive
ClC(Cl)=C(Cl)C(Cl)=C(Cl)Cl,outcome,[1],inactive
same,outcome,[2],inactive
COc1ccc(C=O)cc1,outcome,[1],inactive
same,outcome,[2],inactive
COP(=O)(OC)OC,outcome,[1],inactive
same,outcome,[2],inactive
CCCCCCCCSC(=O)Oc1cc(Cl)nnc1-c1ccccc1,outcome,[1],inactive
same,outcome,[2],inactive
N#CN=C(N)N,outcome,[1],inactive
same,outcome,[2],inactive
same,outcome,[3],inactive
CC1(C)Cc2cccc(O)c2O1,outcome,[1],inactive
same,outcome,[2],inactive
same,outcome,[3],inactive
CNC,outcome,[1],inactive
same,outcome,[2],inactive
[O-][Cl+2]([O-])O,outcome,[1],inactive
same,outcome,[2],inactive
same,outcome,[3],inactive
c1cc[c]([Hg][c]2ccccc2)cc1,outcome,[1],inactive
same,outcome,[2],inactive
OCC(O)CCl (stereo unspecified),outcome,[1],inactive
same,outcome,[2],inactive
CC(=O)C=C(C)C,AC50,[1],26.6 µM (active)
same,outcome,[2],inactive
Cn1sc(Cl)cc1=O,outcome,[1],inactive
same,outcome,[2],inactive
same,outcome,[3],inactive
CCOP(=S)(OCC)Oc1nc(Cl)c(Cl)cc1Cl,AC50,[1],70.6 µM (active)
same,AC50,[2],71.3 µM (active)
same,AC50,[3],50 µM (active)
C=C(C)C#N,outcome,[1],inactive
same,outcome,[2],inactive
same,outcome,[3],inactive
CCCCOCCOC(C)=O,outcome,[1],inactive
same,outcome,[2],inactive
CC(=O)c1cc(C(C)(C)C)cc2c1CCC2(C)C,outcome,[1],inactive
same,outcome,[2],inactive
O=[N+]([O-])c1ccc(O)c([N+](=O)[O-])c1,outcome,[1],inactive
same,outcome,[2],inactive
same,outcome,[3],inactive
Cl/C=C/Cl,outcome,[1],inactive
same,outcome,[2],inactive
C=CC#N,outcome,[1],inactive
same,outcome,[2],inactive
same,outcome,[3],inactive
CC(C#N)CCC#N (stereo unspecified),outcome,[1],inactive
same,outcome,[2],inactive
same,outcome,[3],inactive
O=S(=O)(c1ccc(Cl)cc1)c1ccc(Cl)cc1,outcome,[1],inactive
same,outcome,[2],inactive
same,outcome,[3],inactive
